Measured values published in the supplement of paper PMC10849652.
Targets with a hit are over-represented here; the source holds about 7,900 in all. About 0.6% of all pairs of compound and target were hits.

Key:
Assay in all cases: log2 fold change, soluble protein after heating vs DMSO (PISA); higher = thermal stabilisation; K562 cells, 10 uM, 30 min; active = over 0.2 and 3.5 SD of the protein, either way, in both replicates (recomputed)
[1] = compound: CC1=C(C=C(C=C1)NC(=O)C2=CC(=CC=C2)C(C)(C)C#N)NC3=CC4=C(C=C3)N=CN(C4=O)C
In short: (§1)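 K562 cells at 2×10^6 cells/mL were given 10 μM compound for 30 min. Aliquots then went through 3 min of heating across 48°C-58°C, were pooled, and were extracted in PBS with 0.5% NP-40 at 4°C, and the supernatant after 21,000xg for 90 min was quantified by TMTpro 16plex LC-MS/MS with channel sums equalised. Thermal stability relative to control samples, from duplicates, is given as log2 fold change.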

[2] = compound: CC1=C(C=C(C=C1)NC(=O)C2=CC(=CC=C2)N(C)C)NC(=O)C3=CC=C(C=C3)O
In short: as §1

[3] = compound: CC1=CC=C(C=C1)SC2=C3C=C(SC3=CN=C2)C(=O)N
In short: as §1

[4] = compound: CC1=NC(=CC=C1)C2=C(N=C(N2)C(C)(C)C)C3=CC4=NC=CN=C4C=C3
In short: as §1

Nexturastat A = compound: CCCCN(Cc1ccc(C(=O)NO)cc1)C(=O)Nc1ccccc1 [Nexturastat A]
In short: as §1

vemurafenib = compound: CCCS(=O)(=O)Nc1ccc(F)c(C(=O)c2c[nH]c3ncc(-c4ccc(Cl)cc4)cc23)c1F [vemurafenib]
In short: as §1

[5] = compound: CCCS(=O)(=O)Nc1ccc(F)c(C(=O)c2c[nH]c3ncc(Cl)cc23)c1F
In short: as §1

[6] = compound: CCCc1cc(C)[nH]c(=O)c1CNC(=O)c1cc(-c2ccnc(N3CCN(C)CC3)c2)cc2c1cnn2C(C)C
In short: as §1

givinostat = compound: CCN(CC)Cc1ccc2cc(COC(=O)Nc3ccc(C(=O)NO)cc3)ccc2c1 [givinostat]
In short: as §1

barasertib = compound: CCN(CCCOc1ccc2c(Nc3cc(CC(=O)Nc4cccc(F)c4)[nH]n3)ncnc2c1)CCOP(=O)(O)O [barasertib]
In short: as §1

Measured: log2 fold change

AIP (UniProt O00170)
inactive: [1] 0.014 | [2] -0.074 | [3] 0.032 | [4] 0.07 | Nexturastat A -0.07 | vemurafenib 0.071 | [5] 0.088 | [6] 0.065 | givinostat 0.043 | barasertib 0.031

BPHL (UniProt Q86WA6)
inactive: [1] -0.037 | [2] -0.031 | [3] -0.058 | [4] 0.017 | Nexturastat A -0.205 | vemurafenib 0.004 | [5] -0.062 | [6] 0.057 | givinostat 0.023 | barasertib -0.006

ADPRHL2 (UniProt Q9NX46)
inactive: [1] 0.022 | [2] -0.06 | [3] 0.007 | [4] 0.111 | Nexturastat A -0.077 | vemurafenib 0.126 | [5] 0.076 | [6] -0.003 | givinostat 0.004 | barasertib 0.043

AP2B1 isoform 2 (UniProt P63010)
inactive: [1] 0.016 | [2] 0.018 | [3] 0.021 | [4] 0.018 | Nexturastat A 0.033 | vemurafenib 0.031 | [5] 0.039 | [6] -0.021 | givinostat 0.015 | barasertib -0.013

ARFGAP2 (UniProt Q8N6H7)
Sequence of UniProt Q8N6H7 (Q8N6H7 whole entry, looked up): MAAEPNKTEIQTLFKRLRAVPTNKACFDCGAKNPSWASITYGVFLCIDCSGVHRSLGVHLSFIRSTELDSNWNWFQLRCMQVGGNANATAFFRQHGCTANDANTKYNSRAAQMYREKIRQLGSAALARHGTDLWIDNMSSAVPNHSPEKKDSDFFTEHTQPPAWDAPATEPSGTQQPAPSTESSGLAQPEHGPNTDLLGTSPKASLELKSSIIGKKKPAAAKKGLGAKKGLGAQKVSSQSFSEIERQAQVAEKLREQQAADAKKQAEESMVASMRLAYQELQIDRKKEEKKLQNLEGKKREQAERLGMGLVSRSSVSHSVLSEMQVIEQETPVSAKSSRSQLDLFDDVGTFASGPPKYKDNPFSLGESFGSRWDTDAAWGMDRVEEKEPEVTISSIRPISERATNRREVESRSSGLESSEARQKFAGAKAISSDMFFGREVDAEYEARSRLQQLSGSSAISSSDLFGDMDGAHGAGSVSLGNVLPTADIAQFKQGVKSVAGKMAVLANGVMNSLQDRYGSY
inactive: [1] 0.03 | [2] -0.065 | [3] -0.027 | [4] -0.04 | Nexturastat A -0.033 | vemurafenib 0.02 | [5] 0.033 | [6] 0.021 | givinostat 0.06 | barasertib 0.066

AKAP8L (UniProt Q9ULX6)
inactive: [1] -0.124 | [2] -0.007 | [3] -0.092 | [4] 0.005 | Nexturastat A 0.054 | vemurafenib 0.069 | [5] 0.067 | [6] 0.02 | givinostat 0.004 | barasertib 0.047

ASH2L (UniProt Q9UBL3)
inactive: [1] 0.018 | [2] -0.047 | [3] 0.003 | [4] 0.01 | Nexturastat A -0.003 | vemurafenib 0.057 | [5] 0.071 | [6] -0.022 | givinostat 0.031 | barasertib 0.007

ACADVL isoform 3 (UniProt P49748)
Sequence of UniProt P49748 (P49748 whole entry, looked up): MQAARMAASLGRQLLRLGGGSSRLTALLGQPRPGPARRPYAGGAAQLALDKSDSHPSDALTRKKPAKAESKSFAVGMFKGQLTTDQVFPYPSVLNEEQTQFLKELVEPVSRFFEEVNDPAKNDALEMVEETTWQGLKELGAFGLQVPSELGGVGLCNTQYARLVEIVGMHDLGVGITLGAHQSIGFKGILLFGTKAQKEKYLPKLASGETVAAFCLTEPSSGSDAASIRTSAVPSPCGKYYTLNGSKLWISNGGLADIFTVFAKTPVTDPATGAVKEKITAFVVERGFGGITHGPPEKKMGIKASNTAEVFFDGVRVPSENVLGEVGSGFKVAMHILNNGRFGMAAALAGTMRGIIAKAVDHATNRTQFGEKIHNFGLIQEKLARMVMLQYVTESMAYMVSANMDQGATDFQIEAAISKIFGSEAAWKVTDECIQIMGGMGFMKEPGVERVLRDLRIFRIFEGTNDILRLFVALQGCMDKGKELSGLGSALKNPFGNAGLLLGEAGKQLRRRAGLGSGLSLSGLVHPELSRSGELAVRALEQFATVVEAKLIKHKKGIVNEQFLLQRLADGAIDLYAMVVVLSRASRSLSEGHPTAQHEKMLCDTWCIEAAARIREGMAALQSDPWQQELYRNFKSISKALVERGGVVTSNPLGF
inactive: [1] -0.004 | [2] 0.01 | [3] 0.024 | [4] -0.002 | Nexturastat A -0.073 | vemurafenib -0.009 | [5] 0.01 | [6] -0.002 | givinostat 0.026 | barasertib 0.006

ATG9A (UniProt Q7Z3C6)
Sequence of UniProt Q7Z3C6 (Q7Z3C6 whole entry, looked up): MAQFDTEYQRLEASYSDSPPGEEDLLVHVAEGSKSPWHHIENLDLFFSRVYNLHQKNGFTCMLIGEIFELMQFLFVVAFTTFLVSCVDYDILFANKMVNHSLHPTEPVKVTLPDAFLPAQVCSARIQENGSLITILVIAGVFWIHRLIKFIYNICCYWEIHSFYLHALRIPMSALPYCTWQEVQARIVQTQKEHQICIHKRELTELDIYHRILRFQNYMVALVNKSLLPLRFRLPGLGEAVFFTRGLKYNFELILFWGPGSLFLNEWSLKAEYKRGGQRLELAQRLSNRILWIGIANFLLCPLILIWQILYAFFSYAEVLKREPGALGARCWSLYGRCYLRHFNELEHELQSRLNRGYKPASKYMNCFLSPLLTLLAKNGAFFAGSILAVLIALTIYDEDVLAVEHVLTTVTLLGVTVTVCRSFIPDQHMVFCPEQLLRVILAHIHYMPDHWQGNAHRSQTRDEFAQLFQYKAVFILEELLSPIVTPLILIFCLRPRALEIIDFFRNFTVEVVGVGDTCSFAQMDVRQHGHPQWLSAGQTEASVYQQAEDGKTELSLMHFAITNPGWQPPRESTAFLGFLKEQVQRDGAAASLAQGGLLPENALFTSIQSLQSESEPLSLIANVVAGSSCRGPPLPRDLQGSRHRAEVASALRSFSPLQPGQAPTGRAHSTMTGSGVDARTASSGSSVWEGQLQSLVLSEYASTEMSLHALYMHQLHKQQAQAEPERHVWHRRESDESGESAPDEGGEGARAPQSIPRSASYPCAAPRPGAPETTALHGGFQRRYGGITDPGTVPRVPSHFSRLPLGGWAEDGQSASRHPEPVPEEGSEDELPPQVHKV
inactive: [1] -0.019 | [2] -0.017 | [3] 0.038 | [4] 0.008 | Nexturastat A -0.018 | vemurafenib -0.006 | [5] 0.019 | [6] 0.007 | givinostat 0.019 | barasertib 0.045

AP2A2 isoform 2 (UniProt O94973)
inactive: [1] 0.084 | [2] 0 | [3] 0.01 | [4] 0.049 | Nexturastat A 0.004 | vemurafenib -0.008 | [5] 0.002 | [6] 0.038 | givinostat 0.003 | barasertib 0.002

B4GALT1 (UniProt P15291)
inactive: [1] -0.009 | [2] -0.027 | [3] 0.002 | [4] -0.05 | Nexturastat A -0.022 | vemurafenib 0.035 | [5] 0.012 | [6] -0.044 | givinostat -0.113 | barasertib -0.01

ACP1 isoform 2 (UniProt P24666)
Sequence of UniProt P24666 (P24666 whole entry, looked up): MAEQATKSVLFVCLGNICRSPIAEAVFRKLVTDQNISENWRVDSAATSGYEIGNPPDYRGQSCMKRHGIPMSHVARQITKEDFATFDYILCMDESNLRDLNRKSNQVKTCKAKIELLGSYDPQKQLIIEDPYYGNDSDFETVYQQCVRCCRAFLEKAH
inactive: [1] 0.008 | [2] -0.013 | [3] 0.025 | [4] -0.008 | Nexturastat A 0.08 | vemurafenib 0.031 | [5] 0.026 | [6] 0.043 | givinostat 0.058 | barasertib 0.074

ASB6 (UniProt Q9NWX5)
Sequence of UniProt Q9NWX5 (Q9NWX5 whole entry, looked up): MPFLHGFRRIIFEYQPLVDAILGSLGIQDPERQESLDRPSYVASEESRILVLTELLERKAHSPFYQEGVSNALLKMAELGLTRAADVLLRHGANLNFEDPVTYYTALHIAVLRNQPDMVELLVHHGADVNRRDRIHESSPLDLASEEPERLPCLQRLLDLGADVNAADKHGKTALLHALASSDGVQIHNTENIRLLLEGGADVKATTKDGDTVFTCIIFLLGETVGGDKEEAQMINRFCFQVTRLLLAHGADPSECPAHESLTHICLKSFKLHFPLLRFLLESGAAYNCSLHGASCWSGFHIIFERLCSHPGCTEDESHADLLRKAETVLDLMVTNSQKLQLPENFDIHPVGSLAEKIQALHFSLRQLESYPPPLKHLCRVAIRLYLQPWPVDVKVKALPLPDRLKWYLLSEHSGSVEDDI
inactive: [1] -0.085 | [2] -0.033 | [3] 0.117 | [4] -0.175 | Nexturastat A 0.125 | vemurafenib -0.144 | [5] 0.108 | [6] -0.039 | givinostat 0.108 | barasertib 0.031

ATP7B (UniProt P35670)
inactive: [1] -0.005 | [2] -0.113 | [3] 0.028 | [4] 0.032 | Nexturastat A -0.013 | vemurafenib -0.001 | [5] 0.032 | [6] 0.036 | givinostat -0.005 | barasertib -0.02

ATAD3B (UniProt Q5T9A4)
inactive: [1] -0.07 | [2] -0.022 | [3] 0.003 | [4] -0.009 | Nexturastat A 0.236 | vemurafenib -0.024 | [5] 0.042 | [6] 0.058 | givinostat 0.05 | barasertib -0.019

BUB1B isoform 3 (UniProt O60566)
inactive: [1] 0.004 | [2] -0.031 | [3] 0.059 | [4] -0.014 | Nexturastat A 0.087 | vemurafenib 0.058 | [5] 0.14 | [6] 0.043 | givinostat 0.118 | barasertib 0.034

ACSL1 (UniProt P33121)
Sequence of UniProt P33121 (P33121 whole entry, looked up): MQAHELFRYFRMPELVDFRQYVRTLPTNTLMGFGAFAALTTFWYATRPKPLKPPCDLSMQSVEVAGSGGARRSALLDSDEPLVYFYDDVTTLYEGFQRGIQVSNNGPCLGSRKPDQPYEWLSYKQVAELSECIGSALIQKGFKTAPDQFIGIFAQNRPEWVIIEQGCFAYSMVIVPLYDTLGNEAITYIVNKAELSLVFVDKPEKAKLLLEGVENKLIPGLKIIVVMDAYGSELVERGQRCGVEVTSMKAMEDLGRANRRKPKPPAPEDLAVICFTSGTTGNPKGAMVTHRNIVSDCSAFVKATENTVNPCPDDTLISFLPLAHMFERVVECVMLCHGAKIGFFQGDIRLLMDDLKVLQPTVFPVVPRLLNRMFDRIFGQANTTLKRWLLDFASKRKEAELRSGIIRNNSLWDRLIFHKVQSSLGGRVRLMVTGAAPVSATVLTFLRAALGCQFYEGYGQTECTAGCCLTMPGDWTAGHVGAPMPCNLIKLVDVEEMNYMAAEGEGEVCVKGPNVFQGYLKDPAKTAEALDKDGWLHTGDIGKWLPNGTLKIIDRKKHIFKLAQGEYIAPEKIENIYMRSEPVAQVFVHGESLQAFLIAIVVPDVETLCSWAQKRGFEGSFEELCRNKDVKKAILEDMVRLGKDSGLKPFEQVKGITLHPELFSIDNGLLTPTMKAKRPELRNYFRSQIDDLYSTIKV
inactive: [1] 0.01 | [2] 0.01 | [3] 0.031 | [4] 0.056 | Nexturastat A -0.115 | vemurafenib -0.021 | [5] 0.041 | [6] -0.018 | givinostat -0.034 | barasertib -0.002

AHCYL1 (UniProt O43865)
inactive: [1] -0.103 | [2] 0.003 | [3] -0.061 | [4] 0.011 | Nexturastat A 0.014 | vemurafenib -0.029 | [5] -0.015 | [6] -0.039 | givinostat -0.026 | barasertib -0.036

AFG1L (UniProt Q8WV93)
inactive: [1] 0.036 | [2] 0.037 | [3] 0.042 | [4] 0.015 | Nexturastat A -0.122 | vemurafenib 0.115 | [5] 0.041 | [6] -0.018 | givinostat 0.013 | barasertib 0.01

AKT1 (UniProt P31749)
inactive: [1] 0.118 | [2] -0.105 | [3] -0.035 | [4] 0.019 | Nexturastat A 0.145 | vemurafenib -0.227 | [5] 0.008 | [6] 0.049 | givinostat 0.133 | barasertib -0.03

AHSA1 (UniProt O95433)
inactive: [1] -0.014 | [2] 0.006 | [3] 0 | [4] 0.062 | Nexturastat A -0.019 | vemurafenib 0.029 | [5] 0.036 | [6] -0.024 | givinostat -0.015 | barasertib 0.027

ALKBH4 (UniProt Q9NXW9)
inactive: [1] 0.071 | [2] -0.008 | [3] -0.015 | [4] 0.019 | Nexturastat A -0.125 | vemurafenib -0.048 | [5] 0.032 | [6] -0.015 | givinostat -0.05 | barasertib -0.016

BCAP29 isoform 2 (UniProt Q9UHQ4)
inactive: [1] -0.078 | [2] 0.006 | [3] 0.015 | [4] 0.01 | Nexturastat A -0.032 | vemurafenib -0.033 | [5] -0.036 | [6] -0.116 | givinostat -0.075 | barasertib 0.025

ACSL4 (UniProt O60488)
inactive: [1] 0.018 | [2] -0.051 | [4] -0.002 | Nexturastat A 0.233 | vemurafenib 0.021 | [5] 0.104 | [6] 0.053 | givinostat 0.047 | barasertib 0.034
active: [3] 0.418

ATOX1 (UniProt O00244)
Sequence of UniProt O00244 (O00244 whole entry, looked up): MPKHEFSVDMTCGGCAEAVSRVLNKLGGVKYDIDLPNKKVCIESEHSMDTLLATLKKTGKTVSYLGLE
inactive: [1] 0.056 | [2] -0.065 | [3] 0.275 | [4] 0.239 | Nexturastat A -0.037 | vemurafenib 0.054 | [5] 0.372 | [6] 0.28 | givinostat -0.072 | barasertib -0.025

ACIN1 (UniProt Q9UKV3)
Sequence of UniProt Q9UKV3 (Q9UKV3 whole entry, looked up): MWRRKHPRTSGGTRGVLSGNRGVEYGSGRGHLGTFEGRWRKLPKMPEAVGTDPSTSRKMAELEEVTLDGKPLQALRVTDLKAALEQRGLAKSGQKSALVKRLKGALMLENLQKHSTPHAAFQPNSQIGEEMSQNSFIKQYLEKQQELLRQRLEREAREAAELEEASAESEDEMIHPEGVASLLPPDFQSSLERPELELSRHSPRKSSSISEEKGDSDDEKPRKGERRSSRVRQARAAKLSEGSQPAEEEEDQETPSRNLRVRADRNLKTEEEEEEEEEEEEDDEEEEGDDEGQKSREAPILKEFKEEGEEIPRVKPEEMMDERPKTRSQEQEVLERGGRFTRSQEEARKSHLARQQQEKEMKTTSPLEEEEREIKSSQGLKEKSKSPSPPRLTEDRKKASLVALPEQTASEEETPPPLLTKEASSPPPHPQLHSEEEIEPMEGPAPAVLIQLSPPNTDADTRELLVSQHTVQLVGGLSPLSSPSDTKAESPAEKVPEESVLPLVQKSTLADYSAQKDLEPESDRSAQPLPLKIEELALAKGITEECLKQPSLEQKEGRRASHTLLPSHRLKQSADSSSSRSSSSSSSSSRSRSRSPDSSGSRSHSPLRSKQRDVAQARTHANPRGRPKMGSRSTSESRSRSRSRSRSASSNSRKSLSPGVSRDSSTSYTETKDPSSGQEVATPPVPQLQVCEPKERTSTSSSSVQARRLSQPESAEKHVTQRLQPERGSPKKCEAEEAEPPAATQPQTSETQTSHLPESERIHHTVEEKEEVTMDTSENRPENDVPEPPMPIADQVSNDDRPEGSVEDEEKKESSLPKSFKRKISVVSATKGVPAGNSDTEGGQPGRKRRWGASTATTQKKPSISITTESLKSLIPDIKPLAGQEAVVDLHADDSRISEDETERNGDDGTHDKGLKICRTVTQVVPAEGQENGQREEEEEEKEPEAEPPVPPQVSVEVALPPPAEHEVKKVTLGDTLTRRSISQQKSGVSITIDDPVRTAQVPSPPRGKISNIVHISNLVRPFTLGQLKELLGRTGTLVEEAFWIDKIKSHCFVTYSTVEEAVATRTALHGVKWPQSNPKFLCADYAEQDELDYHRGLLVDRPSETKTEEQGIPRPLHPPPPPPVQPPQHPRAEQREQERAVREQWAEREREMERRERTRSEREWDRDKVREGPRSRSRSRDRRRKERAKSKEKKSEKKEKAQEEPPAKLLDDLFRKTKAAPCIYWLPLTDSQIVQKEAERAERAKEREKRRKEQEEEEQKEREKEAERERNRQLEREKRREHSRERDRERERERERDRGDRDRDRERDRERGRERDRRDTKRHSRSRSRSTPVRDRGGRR
inactive: [1] -0.028 | [2] 0.039 | [3] -0.015 | [4] -0.013 | Nexturastat A 0.044 | vemurafenib 0 | [5] 0.014 | [6] 0.023 | givinostat 0.105 | barasertib -0.008

ABHD17A isoform 2 (UniProt Q96GS6)
inactive: [1] -0.004 | [2] -0.031 | [3] 0.035 | [4] -0.068 | Nexturastat A 0.034 | vemurafenib -0.039 | [5] -0.032 | [6] -0.021 | givinostat -0.313 | barasertib 0.016

ANXA5 (UniProt P08758)
Sequence of UniProt P08758 (P08758 whole entry, looked up): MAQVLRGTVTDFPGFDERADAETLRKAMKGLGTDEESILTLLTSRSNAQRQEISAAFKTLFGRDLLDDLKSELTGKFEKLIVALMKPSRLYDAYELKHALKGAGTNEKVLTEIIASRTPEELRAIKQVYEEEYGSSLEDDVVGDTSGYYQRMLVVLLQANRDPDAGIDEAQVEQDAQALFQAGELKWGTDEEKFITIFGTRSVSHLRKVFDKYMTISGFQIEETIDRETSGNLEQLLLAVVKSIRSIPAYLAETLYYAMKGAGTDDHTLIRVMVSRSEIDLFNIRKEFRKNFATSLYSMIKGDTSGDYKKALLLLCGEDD
inactive: [1] 0.057 | [2] -0.065 | [3] -0.01 | [4] 0.068 | Nexturastat A -0.116 | vemurafenib 0.07 | [5] 0.071 | [6] 0.039 | givinostat 0.033 | barasertib 0.034

ATAD3A isoform 2 (UniProt Q9NVI7)
inactive: [1] -0.04 | [2] 0.005 | [3] 0.007 | [4] 0.017 | Nexturastat A 0.207 | vemurafenib 0.033 | [5] 0.052 | [6] 0 | givinostat 0.045 | barasertib 0.009
